This excerpt belongs to a sample that is enriched for hits.
Pin1 inhibitor: inhibitors of human Pin1; Q13526; Pin1 FP peptide displacement, HiFluor488, 10 min; Potency, µM (titrated, usually from 115 µM), usual class: inhibitors; hit rate 0.009% among 390,000; AID 504891; active means well fitted inhibition curve with a large enough effect in the polarisation, with a control signal flat, not every such curve was filed as active; inconclusive means small, poorly fitted or top-dose-only effect, or effect the other way, or a change in a side signal; inactive means no such curve, though single readings can be large or run the other way; the % refers to the polarisation
Target sequence (Q13526 whole entry, looked up): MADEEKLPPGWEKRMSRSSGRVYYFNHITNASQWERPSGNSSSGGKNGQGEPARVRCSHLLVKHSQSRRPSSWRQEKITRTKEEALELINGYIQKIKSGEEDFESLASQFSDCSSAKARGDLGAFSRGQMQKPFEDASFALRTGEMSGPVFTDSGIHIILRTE
PI5P4K alpha inh: inhibitors of human PI5P4K alpha. P48426. PI5P4Kalpha enzyme, ADP-Glo luminescence, 60 min; active compounds read low. max response, %. hit rate 1.2% among 330,000. AID 652105; active means max response of -50% or lower; inconclusive means between -30% and -50%; inactive means -30% or higher; further: value at the top dose of about 77 µM
Target sequence (P48426 whole entry, looked up): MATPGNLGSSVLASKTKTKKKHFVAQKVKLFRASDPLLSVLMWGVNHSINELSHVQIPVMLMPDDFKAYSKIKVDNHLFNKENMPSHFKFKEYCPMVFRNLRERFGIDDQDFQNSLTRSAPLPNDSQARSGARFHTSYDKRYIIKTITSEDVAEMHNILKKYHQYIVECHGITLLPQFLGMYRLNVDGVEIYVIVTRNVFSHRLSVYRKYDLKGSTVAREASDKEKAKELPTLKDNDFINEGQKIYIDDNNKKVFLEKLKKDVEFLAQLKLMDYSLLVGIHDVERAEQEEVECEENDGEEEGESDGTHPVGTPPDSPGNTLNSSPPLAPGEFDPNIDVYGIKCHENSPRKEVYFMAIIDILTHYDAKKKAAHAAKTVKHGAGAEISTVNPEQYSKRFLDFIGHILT
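Quantitative HTS of the MLSMR library against PI5P4Kalpha with substrate. ATP added last at 5 microM final; room temperature, 60 minutes. Remaining ATP depleted, ADP converted and read as luminescence.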
PI4K2A inh: PI4K2A (human) kinase inhibition. Q9BTU6. hit rate 0.13% among 420,000. purified PI4K2A, ADP-Glo luminescence, 1 h; active compounds read low. activity change, negative = inhibition, % at 76.9 µM; in the data active means activity change below about -50%; inconclusive means mostly about -30% to -49%
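PI4K2A activity was measured by ADP-Glo luminescence: enzyme (4 ug/mL stock) and phosphatidylinositol (1.2 mM stock) in Tris pH 7.5/MgCl2/EGTA/Triton X-100 buffer were reacted with ATP (300 microM stock) for one hour at ambient temperature.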
PGK inhibitor: blocks T. brucei phosphoglycerate kinase; PGK/GAPDH coupled, Kinase-Glo luminescence, 60 min; Potency, µM (series often up to 57.5 µM), usual class: inhibitors; hit rate 0.043% among 380,000; further: nearly all actives have a fitted effect of over 60% in size
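Recombinant glycosomal PGK reaction used 1,3-bisphosphoglycerate generated in-well by GAPDH (100nM final) in 100mM TEA pH 7.6, 5mM MgCl2, 0.01% Tween-20. After 60 minutes at room temperature, ATP was read by Kinase-Glo Plus luminescence end-point.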
ADP-Glo counter: ADP-Glo luciferase interference, PI5P4K counter-screen; shares compounds with PI5P4K alpha inh; ADP-Glo detection counter-screen, luciferase luminescence, no enzyme; Potency, µM (top dose mostly 76.9 µM), actives largely listed as inhibitors; 1,100 tested, under 10 active; AID 743285
Each line names hits and unclear results; the compound was inactive in the other large screens (follow-up assays come after a bar, where shown). Unless noted, the call rests on the fitted dose curve; in most records, active means well fitted curve in the direction sought with a large enough effect; inconclusive means small, poorly fitted or top-dose-only effect, or another doubt; inactive means no such curve, though single readings can be large; an effect the other way counts as inactive or inconclusive.

NC(=O)[C@@H]1CC2(CC(c3cccc(NC(=O)COc4ccc(Cl)cc4)c3)=NO2)CN1C(=O)COc1ccc(Cl)cc1 (some centres undefined)	none | ADP-Glo counter inactive
COc1ccc(N(CC(=O)NC2CCCC2)C(=O)Cn2nnc(-c3ccc(OC)c(OC)c3)n2)cc1	none
Cc1ccccc1N(C(=O)c1csnn1)C(C(=O)NC1CCCCC1)c1ccncc1 (centres undefined)	none
COc1ccccc1/C=C1\SC(=S)N(NS(=O)(=O)c2ccc(C)cc2)C1=O	Pin1 inhibitor inconclusive, PI5P4K alpha inh inconclusive
Cc1cccc(C(=O)N2CCc3cc(CNC(=O)c4ccco4)ccc32)c1	none (no result: PI5P4K alpha inh)
Cc1ccc(NC(=O)CN(C)C(=O)COc2ccc(C(=O)c3ccc(F)cc3)cc2)cc1	none | ADP-Glo counter inactive
COCc1c(C(=O)N2CCc3ccccc32)oc2ccccc12	PI5P4K alpha inh -77, PGK inhibitor inconclusive | ADP-Glo counter inactive
O=c1c2ccccc2[nH]c2ccc(O)cc12	PI5P4K alpha inh -73 (no result: Pin1 inhibitor) | ADP-Glo counter inactive
O=C(NS(=O)(=O)Oc1ccc(F)cc1F)OC[C@@H]1CCCN2CCCCC12 (some centres undefined)	none
CC1(OC(=O)CCc2ccccc2)C(=O)C=C2C=C(c3ccc(C#N)cc3)N(Cc3ccco3)C=C2C1=O (centres undefined)	PI5P4K alpha inh -53 | ADP-Glo counter inactive
Cc1ccc([N+](=O)[O-])cc1S(=O)(=O)Nc1ccc(C(=O)N2CCN(C(=O)c3ccco3)CC2)cc1	PI5P4K alpha inh -53 | ADP-Glo counter inactive
NC(Cc1ccc(C(F)(F)F)cc1)c1csc(NC(=O)Nc2ccccc2Oc2ccccc2)n1 (centres undefined)	PI5P4K alpha inh -50.3 (no result: Pin1 inhibitor, PGK inhibitor) | ADP-Glo counter inactive
O=C(Nc1ccccc1Cl)c1ccc2nccnc2c1	Pin1 inhibitor inconclusive | ADP-Glo counter inactive
Cc1ccc(C(=O)N/N=c2\oc3ccccc3cc2C(N)=O)cc1	none
COc1ccc(C=O)cc1COc1ccc(NC(C)=O)cc1	none (no result: PI5P4K alpha inh, PI4K2A inh, PGK inhibitor)
CC1(OC(=O)CCc2ccccc2)C(=O)C=C2C=C(c3ccc(C#N)cc3)N(Cc3ccccc3)C=C2C1=O (centres undefined)	PI5P4K alpha inh inconclusive
CS(=O)(=O)Nc1ccc(C2=NN(C(=O)c3ccco3)C(c3ccc(F)cc3)C2)cc1 (centres undefined)	PI5P4K alpha inh -55.9 | ADP-Glo counter inactive
C[C@H]1CN([C@@H](C)CO)C(=O)c2cc(-c3ccccc3F)cnc2O[C@@H]1CN(C)C(=O)NC1CCCCC1	none (no result: Pin1 inhibitor)
COc1ccccc1OCC(=O)Nc1sc2c(c1C(N)=O)CCC2	Pin1 inhibitor inconclusive, PI5P4K alpha inh inconclusive
COc1ccc(CC(=O)NCC(=O)NC(Cc2ccccc2)C(=O)O)cc1 (centres undefined)	Pin1 inhibitor inconclusive, PI5P4K alpha inh -65.4 | ADP-Glo counter inactive
O=[N+]([O-])c1ccc(-c2cc(-c3ccc(Cl)cc3)n[nH]2)cc1	Pin1 inhibitor inconclusive, PI5P4K alpha inh -68.7 | ADP-Glo counter inactive
COc1ccc(-c2cc(=O)c3c(O)cc(O)cc3o2)cc1	none
CCc1nnc2c(NCc3ccc(F)cc3)nc3ccccc3n12	none (no result: PI5P4K alpha inh)
COc1ccc2nc(SCC(=O)N3CCN(c4ccc(F)cc4)CC3)c(C#N)cc2c1	Pin1 inhibitor inconclusive, PI5P4K alpha inh -50 | ADP-Glo counter inactive
C[C@H]1CN=C(Nc2ccccc2)N1CCCC1CCCCC1	none | ADP-Glo counter inactive
CCOc1ccc(-n2ccc(=O)c(C(=O)Nc3ccc(S(=O)(=O)Nc4nccs4)cc3)n2)cc1	Pin1 inhibitor inconclusive, PI5P4K alpha inh inconclusive
COCCn1c(SCc2nc3sc(C(=O)OC)c(C)c3c(=O)[nH]2)nc2ccccc21	Pin1 inhibitor inconclusive
CO[C@@H]1[C@@H](OC)[C@H](C)[C@@](O)(CC(=O)O)O[C@H]1[C@H](C)[C@H]1O[C@@]2(CC[C@@](C)([C@H]3CC[C@@](C)([C@@H]4O[C@@H]([C@H]5O[C@](C)(O)[C@H](C)C[C@@H]5C)C[C@@H]4OC4C[C@H](OC)[C@@H](OC)[C@H](C)O4)O3)O2)C[C@H](O)[C@H]1C (some centres undefined)	none (no result: Pin1 inhibitor, PI5P4K alpha inh, PGK inhibitor)
COC(=O)c1c(NC(=O)CN2CCC3(O)CCCCC3C2c2ccc(OC)cc2OC)sc(C)c1C (centres undefined)	PI5P4K alpha inh -51.0 | ADP-Glo counter inactive
CCC(O)c1cnc(OCc2ccccc2)nc1OCc1ccccc1 (centres undefined)	none (no result: Pin1 inhibitor)
Nc1cc(-c2ccncc2)c[nH]c1=O	Pin1 inhibitor inconclusive, PI5P4K alpha inh -56, PI4K2A inh -55 | ADP-Glo counter inactive
CCCNC(=O)C1(C)CCN(C(=O)c2cc(C)nn2C(C)(C)C)C1 (centres undefined)	none (no result: Pin1 inhibitor, PGK inhibitor)
COc1cc(-c2ccc3ncnc(NCc4cccs4)c3c2)cc(OC)c1OC	none (no result: PI5P4K alpha inh, PI4K2A inh, PGK inhibitor)
Cc1ccc2c(c1)N(CC(=O)N1CCCCCC1)C(=O)C(C)O2 (centres undefined)	PI5P4K alpha inh -73 | ADP-Glo counter inactive
O[C@@H](CNC[C@H](O)[C@H]1CCc2cc(F)ccc2O1)[C@@H]1CCc2cc(F)ccc2O1	none (no result: Pin1 inhibitor, PI5P4K alpha inh, PGK inhibitor)

Bioassay records: PubChem BioAssay, National Center for Advancing Translational Sciences (NCATS)
